Cav3 T inh = blocks human Cav3.2 T-type calcium channel. O95180. Cav3.2-expressing cells, Fluo-4 calcium fluorescence FDSS; active compounds read low. B-score at 10 µM. actives 4% (n = 100,000). AID 449739;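 active = single-dose well whose peak fluorescence ratio is a statistical outlier from its plate by either plate-standardised score or position-corrected B-score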
CYP2C19 act = activators of human cytochrome P450 2C19; 96,000 tested, under 10 active; recombinant CYP2C19, luciferin-H EGE luminescence; active compounds read high; 0 = fully inhibited enzyme, 1 = untreated enzyme; activation factor at 5 µM; AID 1025;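 active = activation factor of at least 2 at 5 µM in the primary screen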;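 note: 0 = wells with 2.5 mM tranylcypromine and 1 = vehicle-only wells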
CYP2C9 activ = increases human cytochrome P450 2C9 activity | P11712 | actives 1.4% (n = 96,000) | AID 1024 | recombinant CYP2C9, luciferin-H conversion, luminescence; active compounds read high; factor 1 = untreated enzyme, 0 = blocked | activation factor at 5 µM;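 active = activation factor of 2 or more for CYP2C9 at a 5 µM dose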;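 note: 0 = sulfaphenazole-blocked wells and 1 = vehicle-only wells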
CYP2C19 inh = blocks human cytochrome P450 2C19; P33261; CYP2C19 Supersomes, luciferin-H EGE luminescence, 30 min; inhibition, % at 5 µM; actives 21% (n = 96,000);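 active = CYP2C19 inhibition above a set limit at 5 µM in the primary screen, cut at about 50% in these data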;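 note: plate controls were negative control wells for no effect and 2.5 mM tranylcypromine positive control for full effect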
CYP2C9 inhib = blocks human cytochrome P450 2C9. P11712. CYP2C9 Supersomes, luciferin-H conversion, luminescence. inhibition, % at 5 µM. actives 20% (n = 96,000). AID 777;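 active = blocking of liver enzyme CYP2C9 beyond about 50% at 5 µM, limit read from the data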
Numbers without * were called inactive; / = no result given. The list is not random: actives were taken first. Their share in the collection is about 27%.

SMILES	Cav3 T inh	CYP2C19 act	CYP2C9 activ	CYP2C19 inh	CYP2C9 inhib
CCOc1ccc(-n2c(SCC(N)=O)nc3c(c2=O)SCC3)cc1	/	1.2	1	-20	3
Cn1c(=O)[nH]c(=O)c2c1nc(Br)n2CC(O)COc1ccccc1 (stereo unspecified)	0.24	1.1	0.9	-14	7
CCCCCCOC(=O)c1ccccc1NC(=O)/C=C/C(=O)O	1.2	1	0.8	4	22
CCOC(=O)c1cc(C)n(Cc2ccc(OCC)c(OC)c2)c1C	-1.8	0.8	0.4	15	59*
O=C(CCn1c(=O)[nH]c2ccccc2c1=O)Nc1ccccc1	0.66	0.5	0.5	53*	47
Cc1cccc(C)c1NC(=O)c1c(C)nn(-c2ccccc2)c1Cl	3.3	0.5	0.6	51*	44
COc1cc2c(C(=O)N3CCN(c4ccccc4)CC3)c(C)oc2cc1Br	-3.3	0.4	0.2	59*	79*
COC(=O)c1ccccc1NC(=O)C1CC(=O)N(C2CCCCC2)C1 (stereo unspecified)	0.47	0.3	0.4	66*	59*
Cc1cc(C)c(NC(=O)/C=C\C(=O)O)c([N+](=O)[O-])c1	0.092	1	1	-3	4
CC(=O)Nc1cccc2c1OCCO2	-1.2	1	1	0	0
CN(C(=O)CN1C(=O)c2ccccc2S1(=O)=O)c1ccccc1C(=O)O	0.18	1.2	1.1	-19	-11
COc1cc(C2NC(=O)NC(C)=C2C(=O)OC(C)(C)C)ccc1OCC(N)=O (stereo unspecified)	-0.23	1.1	0.9	-10	8
CN(c1cccc(Cl)c1)S(=O)(=O)c1cccc(C(=O)NC2=NCCS2)c1	0.27	0.3	0.2	74*	82*
CSc1ccc(S(=O)(=O)NCc2ccccc2)cc1	-0.036	0.3	1.1	67*	-13
COc1ccc(NC(=S)NCc2ccco2)c(OC)c1	-0.15	0.2	0.6	81*	36
O=C(c1c[nH]c(C(=O)C(Cl)(Cl)Cl)c1)c1ccccc1Cl	-3.3	0.6	0.3	41	72*
CCC(=O)Nc1ccc(Oc2ccc3c(c2)C(=O)N(c2ccc(O)cc2)C3=O)cc1	/	0.2	0.7	77*	32
COc1cccc(Cn2nnc(C(=O)NCc3ccccc3Cl)c2N)c1	-3.9*	0.8	2.9*	23	-190
COc1cc2nc(CN3CCN(c4ncc(C(F)(F)F)cc4Cl)CC3)[nH]c(=O)c2cc1OC	/	0.8	0.9	15	15
COCCN1C(=O)c2ccccc2C(C(=O)N2CCN(c3ccccn3)CC2)C1c1ccc(F)cc1 (stereo unspecified)	0.58	/	/	/	/
CCn1c(CNC(=O)COc2ccc(C(C)C)cc2)nnc1SCC(=O)Nc1ccccc1C(C)C	-2.3	0.8	0.7	24	30
CCOc1cc(C(=S)N2CCOCC2)ccc1OS(=O)(=O)c1ccc(NC(C)=O)cc1	-0.026	0.3	0.4	71*	61*
CCOC(=O)CC1C(=O)NCCN1S(=O)(=O)c1ccc(Cl)cc1 (stereo unspecified)	0.64	0.9	1.1	13	-8
CC1CCc2c(sc3nc(SCC(=O)NCc4ccco4)nc(N)c23)C1 (stereo unspecified)	-2.5	0.6	0.4	37	61*
CC(C)(C)NC(=O)c1ccncc1	0.18	1.2	1.1	-17	-8
SMILES	Cav3 T inh	CYP2C19 act	CYP2C9 activ	CYP2C19 inh	CYP2C9 inhib
CC1CN(C(=O)CCN2C(=O)c3ccccc3C2=O)CC(C)O1 (stereo unspecified)	-0.15	/	/	/	/
CN1CCN(c2nc3ccccc3nc2C(C#N)C(=O)OC2CCCCC2)CC1 (stereo unspecified)	0.0087	0.9	0.9	13	9
CCOC(=O)c1nnc(-c2ccc(C)cc2)nc1Sc1ccccc1Cl	0.072	0.6	0.9	44	10
C[C@H]1C=C(C(=O)O)O[C@@H](OCc2ccc(CO)cc2)C1	0.88	/	/	/	/
COc1cc2c(cc1OC)C(C)N(C(=O)c1cc3n(n1)C(C(F)(F)F)CC(c1ccco1)N3)CC2 (stereo unspecified)	-1.6	/	/	/	/
CN(Cc1nc(-c2ccncc2)no1)S(=O)(=O)c1ccc(Br)cc1	-1.3	0.1	0.1	89*	93*
CCn1c(CCNC(=O)c2cccs2)nnc1SCC(=O)Nc1nc(-c2ccccc2)cs1	-7.5*	/	/	/	/
Cc1nc2cc(C(F)(F)F)ccc2n1C1CCN(CC(=O)NC(C)(C)C)CC1	1.4	0.7	0.9	33	12
CC1=C(C#N)C(NC(=O)C2CC2)(C(F)(F)F)C(=O)N1 (stereo unspecified)	-0.0072	1.2	1.2	-16	-16
O=C1NC(Cc2c[nH]c3ccccc23)C(=O)N1CCOc1ccccc1 (stereo unspecified)	-2.1	0.2	0.4	82*	57*
COc1ccc(N2C(=O)CC(Nc3ccc(C)cc3)C2=O)cc1 (stereo unspecified)	0.23	0.9	0.3	14	74*
Cc1ccc(-n2nnc(-c3cccnc3Cl)n2)cc1	1.1	/	/	/	/
Oc1ccc(-c2nnc(SCC3CCCCC3)o2)cc1	0.0056	1	2.1*	3	-107
COCCn1nnnc1C(CC(C)C)N1CCN(c2cccc(OC)c2)CC1 (stereo unspecified)	-0.24	0.2	0.2	81*	75*
C=CCc1ccc(OCCCCN2CC(C)OC(C)C2)c(OC)c1 (stereo unspecified)	-0.62	0.7	0.9	31	14
COc1ccccc1S(=O)(=O)Cc1ccc(C(=O)NC(C)c2ccc3c(c2)OCCO3)o1 (stereo unspecified)	0.57	0.5	0.4	52*	62*
CCOC(=O)c1ccc(N2C(=O)C(O)=C(C(C)=O)C2c2ccc(O)c(OC)c2)cc1 (stereo unspecified)	0.35	0.9	0.2	9	81*
Cn1nc(C(F)(F)F)c2cc(NC(=O)OCc3ccc(C(C)(C)C)cc3)sc21	-2.5	0.8	0.5	20	52*
COc1ccc(NC(=O)Nc2ccccc2C(=O)N2CCCC2)cc1	0.17	0.7	0.8	33	16
O=C(O)CCc1nc(-c2cccs2)no1	/	1.2	1.1	-16	-10
Cc1ccc(NC(=O)c2ccc(-n3cccn3)c([N+](=O)[O-])c2)cc1C	-0.64	0.8	0.6	17	43
CC(C)CC1(C(=O)NCc2cc(F)cc(C(F)(F)F)c2)C=CCN1C(=O)c1ccccc1 (stereo unspecified)	-1.4	/	/	/	/
CC(C)(C)CNc1cc(N2CCCC2)ccc1[N+](=O)[O-]	0.22	1	0.7	4	29
[O-]/[N+](=C\c1ccncc1)c1ccccc1	/	0.8	0.8	21	19
O=C(OCCN1CCOCC1)C(c1ccccc1)c1ccccc1	-0.6	0.3	0.4	70*	56*
N#Cc1ccccc1Cn1c(=O)n(C2CCCC2)c(=O)c2ccccc21	-5.1*	0.1	0	86*	96*
O=C(Cn1c(=O)oc2cc(S(=O)(=O)N3CCCC3)ccc21)N1CCN(c2ccccn2)CC1	0.02	1	0.6	4	37
COC(=O)c1ccc(COC(=O)CCc2nc(-c3ccccc3)c(-c3ccccc3)o2)cc1	-5.2*	0.3	0.1	67*	86*

Screening results deposited in PubChem by several laboratories.
